# High-throughput results as filed in PubChem.
# SARS PLpro yeast = SARS-CoV PLP inhibition in yeast. 330,000 compounds, 0.19% hits. S. cerevisiae expressing SARS-CoV PLpro, growth rescue. Potency, µM (highest dose often 32.9 µM), for the others: at the highest dose activity, positive = growth rescue, usual class: activators; calls by dose curve; further: 0% is about no effect; nearly all actives have a fitted effect of over 55% in size
# Pf growth 96h = P. falciparum growth inhibition at 96 hour, primary screen for plastid delayed-death inhibitors | P. falciparum luciferase reporter growth, 96 h | Potency, µM (top dose mostly 28.7 µM), inactives show at the top dose activity change, negative = inhibition, actives largely listed as inhibitors | 320,000 compounds, 6.9% hits | AID 504834; further: on the % scale 0 is the no-effect control and ±100 the full control effect
#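 Infected RBCs, 2% Hct / 0.05% parasitemia final; luciferase-reporter P. falciparum; cpd 96 h, 37 C, 5% CO2; luciferase detection reagent; luminescence.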
# AMA1-RON2 inh = AMA1-RON2 (P. falciparum) interaction inhibition | AlphaScreen AMA1-biotinylated RON2 peptide binding | Potency, µM (top dose mostly 58.2 µM), for the others: top-dose activity change, negative = inhibition, actives largely listed as inhibitors | 360,000 compounds, 0.2% hits | AID 720542;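 further: 0% = vehicle wells and -100% = peptide control; nearly all actives have a fitted effect of over 45% in size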
#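 AMA1 (3D7) with his tag at 25 nM final met compounds first, then biotinylated RON2 peptide at 25 nM; detection used donor plus acceptor beads, 10 µg/mL apiece, read by AlphaScreen after 30 min at room temperature.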
# Pf growth 48h = inhibits P. falciparum growth in the first generation, 48 h; Potency, µM (doses to about 28.7 µM), for the others: at the highest dose activity change, negative = inhibition, most hits filed as inhibitors; P. falciparum luciferase growth in erythrocytes, 48 h; 310,000 compounds, 5.9% hits; AID 504832; further: on the % scale 0 is the no-effect control and ±100 the full control effect
#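 Firefly luciferase activity from engineered P. falciparum reports growth; inhibitors lower the luminescent signal. Cultures contained 2% hematocrit erythrocytes at 0.1% final parasitemia.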
# NS1 function inh = inhibitors of influenza NS1 protein function; Potency, µM (top dose mostly 46.1 µM), without a hit: at the top dose activity, positive = more growth; 270,000 compounds, 0.4% hits; AID 2326; calls by dose curve; further: actives are rising curves; nearly all actives have a fitted effect of over 50% in size
#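 In this qHTS, NS1 from influenza A is expressed in budding yeast, where it slows growth. Cells are switched from glucose to 2% galactose medium (pH 6.0, -URA), treated with compound, and growth recovery is read at OD600.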
# HCV inh = HCV inhibition | Huh7.5.1 HCVcc-Cre infection, luciferase reporter, 44 h | Potency, µM (series often up to 41.8 µM), for inactives: top-dose activity change, negative = inhibition, hits mostly inhibitors | 340,000 compounds, 3.4% hits | AID 651820; further: on the % scale 0 is the no-effect control and ±100 the full control effect
#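 Seed cells (1,000/well) for 4 h; treat with compound and infect with HCVcc-Cre, moi about 0.5. Incubate 44 h, then detect luciferase activity.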
# The depositor's hits bear a star; ? = inconclusive; . = not tested or not shown; ! = a repeat was not active; [ ] = remark or other dose. This is a sample that favours compounds with a hit; in the whole collection about 12% have one here. Unless noted, the call rests on the fitted dose curve; in most records, active means well fitted curve in the direction sought with a large enough effect; inconclusive means small, poorly fitted or top-dose-only effect, or another doubt; inactive means no such curve, though single readings can be large; an effect the other way counts as inactive or inconclusive. Potency means the concentration at half of the fitted maximal effect.
SMILES,SARS PLpro yeast,Pf growth 96h,AMA1-RON2 inh,Pf growth 48h,NS1 function inh,HCV inh
COc1cc(OC)c2c(-c3ccccc3)cc(=O)oc2c1C(CCN1CCCC(C)C1)c1ccc2c(c1)OCO2 (configuration not stated),2.6%,?,2.5%,11.7µM*,-3.2%,-25.0%
CCOc1ccc(C(c2c(NC(=O)c3ccccc3)sc(C)c2C)N2CCN(C)CC2)cc1 (configuration not stated),-4.7%,11.7µM*,-3.1%,?,25.4%,-18.9%
COC(=O)c1cc(C(=O)OCC(=O)c2ccc[nH]2)cc([N+](=O)[O-])c1,-1.4%,-1.5%,0.0%,10.2%,.,?
CC(=O)C[C@H](O)CC(=O)[C@@H]1OC(=O)CCCCC/C=C/Cc2ccccc21,3.5%,.,8.7%,.,.,-9.6%
COc1ccc(NC(=O)CN(c2ccc([N+](=O)[O-])cc2)S(=O)(=O)c2ccccc2)cc1,-7.8%,-26.1%,-14.6%,?,?,?
CC1(C)CC(=O)C2=C(C1)O[C@@]1(c3ccsc3)Cc3cc(C#N)ccc3C2O1,?,?,.,1.51µM*,27.1%,.
CSc1ccccc1NC(=O)c1noc2c1CCC2,-15.7%,.,-8.4%,13.1µM*,-55.9%,?
O=C(CCS(=O)(=O)c1ccccc1)NNC(=O)CSc1ccccc1F,3.3%,.,101.8%,.,.,-1.0%
CCC(c1nc2ccccc2[nH]1)n1c(=O)c(-c2ccccc2)nc2ccccc21 (configuration not stated),.,.,-7.2%,.,.,.
COc1ccc([N+](=O)[O-])cc1NC(=O)C(C)N(C)Cc1cccc(OC)c1OC (configuration not stated),13.2%,?,-13.1%,-18.0%,2.1%,35.5µM*
Cc1sc2ncnc(Sc3nnnn3-c3ccccc3)c2c1C,-5.5%,34.6%,5.4%,4.65µM*,-16.9%,?
O=C(Nc1ccccc1C(=O)N1CCOCC1)c1cccnc1,-4.0%,.,0.0%,17.2%,8.8%,-11.3%
COc1ccc(CC(=O)NNC(=S)NCC2CC2)cc1OC,-0.4%,14.9%,75.4%,-2.2%,6.2%,-9.5%
Cn1c(OCC2CCCO2)nc2cc(-c3ccccc3)sc2c1=O (configuration not stated),.,.,15.8%,.,.,.
COc1ccc(-c2nc3cc(NC(=O)c4ccc5c(c4)OCO5)ccc3o2)cc1,-1.5%,?,-10.4%,55.1%,2.4%,?
CC(=O)Nc1ccc(NC(=O)c2c(-c3ccccc3)noc2C)cn1,-0.5%,2.7%,0.0%,1.5%,9.3%,12.0%
CC(C)Nc1nc(NC(N)=S)nc(NC(C)(C)C)n1,-0.6%,-20.7%,15.1%,-9.0%,-1.0%,-15.8%
Cc1ccc(S(=O)(=O)Cc2ccc(C(=O)NCc3cccs3)o2)cc1,6.2%,3.7µM*,2.8%,.,2.1%,-11.0%
N/N=C1/c2ccccc2N[C@H]1OC(=O)Nc1cccc(Cl)c1,.,.,.,.,-44.4%,.
c1ccc2c(c1)OC(CCCN1CCCCC1)c1ccccc1S2 (configuration not stated),-2.8%,10.4µM*,-6.5%,13.1µM*,-5.7%,25.1µM*
Oc1cccc(Nc2nc(N3CCOCC3)nc(N3CCOCC3)n2)c1,-8.4%,?,-0.4%,11.7µM*,25.1%,?
CC1(C)CN2C(=S)N(c3ccccc3)C(c3ccccc3)N2C1 (configuration not stated),-12.4%,8.28µM*,27.3%,.,-5.0%,9.3%
C=Cc1c(C)c2cc3nc(cc4[nH]c(cc5nc(cc1[nH]2)C(C)=C5CCC(=O)O)c(CCC(=O)OC)c4C)[C@@]1(C)C3=CC=C(C(=O)OC)[C@H]1C(=O)OC (tested in a mixture with another compound),.,3.38µM*,.,3.79µM*,.,.
CN(C)c1ccc(C=c2c3ccccc3n3c2c2ccccc2[n+]3C)cc1,.,.,?,.,.,8.91µM*
O=C(Nc1ccc(N2CCOCC2)cc1N1CCOCC1)c1ncoc1-c1cccc(F)c1,2.0%,-25.9%,2.2%,11.7µM*,4.8%,?
SMILES,SARS PLpro yeast,Pf growth 96h,AMA1-RON2 inh,Pf growth 48h,NS1 function inh,HCV inh
COc1ccccc1NC(=O)C(C)N(C)CC(=O)Nc1cccc2ccccc12 (configuration not stated),4.3%,.,59.8%,.,.,-16.4%
COC(=O)c1c(C)[nH]c(/C=N/Nc2ccccc2)c1C,0.6%,?,10.9%,5.22µM*,0.8%,-15.0%
CCCc1cc(-c2[nH]ncc2-c2ccc3c(c2)OCCCO3)c(O)cc1O,-1.4%,13.1µM*,14.4%,?,6.8%,11.2µM*
CCCCc1nnc(NC(=O)Cc2ccc(OC)c(S(=O)(=O)N3CCOCC3)c2)s1,-2.3%,?,26.0%,10.4µM*,.,3.0%
C=CCn1c(SCC(=O)NC2CCS(=O)(=O)C2)nnc1-c1ccncc1 (configuration not stated),6.8%,27.1%,12.4%,2.62µM*,-1.8%,14.2%
Cc1ccc(C(=O)Nc2ccc(N3CCOCC3)c3nonc23)cc1[N+](=O)[O-],-0.5%,?,4.6%,-10.8%,-3.7%,-24.0%
CCC1CCc2sc(C(=O)OCC(=O)N(CCOC)c3c(N)n(Cc4ccccc4)c(=O)[nH]c3=O)cc2C1 (configuration not stated),0.8%,10.4µM*,8.7%,?,.,?
Cc1cc(C)n(C(C)CC(=O)Nc2ccc(-c3ccno3)cc2)n1 (configuration not stated),-4.6%,0.522µM*,5.7%,?,-23.9%,14.6%
COc1ccc(CCNC(=O)c2cccc(S(=O)(=O)N3CCc4ccccc4C3)c2)cc1,-5.5%,?,3.9%,9.28µM*,.,14.1µM*
O=C(/C=C/c1cn(CC(O)CN2CCCCC2)c2ccccc12)c1cccs1 (configuration not stated),22.1%,?,-5.1%[2.32 µM],8.28µM*,12.4%,?
O=C(CN1C(=O)NC2(CCc3ccccc32)C1=O)Nc1ccc(Br)cc1F (configuration not stated),-0.7%,-1.9%,-9.9%,?,.,?
Cc1cccc(Nc2nc(N3CCOCC3)nc(N3CCOCC3)n2)c1,-12.2%,-36.2%,2.5%,?,-23.7%,?
COc1ccc(CCNc2nc(-c3ccc(F)cc3)c(CC(=O)O)s2)cc1OC,-1.3%,?,-1.9%,-10.4%,0.8%,3.3%
C[C@@H]1CN([C@H](C)CO)C(=O)c2cc(NS(=O)(=O)c3ccc(F)cc3)ccc2O[C@@H]1CN(C)Cc1ccc(Cl)c(Cl)c1,0.8%,.,-0.4%,.,.,6.31µM*
O=C(NCC1CCCO1)C1CC(=O)N(c2ccccc2)C1 (configuration not stated),1.6%,-17.2%,9.6%,?,-3.5%,13.7%
CC(=O)c1ccc(NC(=O)CSc2nc3[nH]c(=O)cc(O)c3s2)cc1,.,.,-9.2%,.,.,-9.9%
